Experimental findings from PubChem BioAssay (Tox21) are described below.

A short description of experiment [1]: qHTS assay for small molecule agonists of the p53 signaling pathway (AID 651631; calls by dose curve; further: nearly all actives have a fitted effect of over 15% in size). In short, it runs like this: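 Fluorescence intensity from cleaved LiveBLAzer B/G substrate (2 h, room temperature) served as the signal. Beforehand, HCT-116 reporter cells bearing p53 response elements were treated 16 h at 37 °C with DMSO-dissolved compounds.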
Background: Quantitative high-throughput screening tests each substance at several concentrations.

Experiment [2] can be described thus: qHTS assay for small molecules that induce genotoxicity in human embryonic kidney cells expressing luciferase-tagged ATAD5 (AID 651632). Further: nearly all actives have a fitted effect of over 15% in size. A digest of the protocol:
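Test compounds were delivered by pin tool onto HEK293T reporter cells (2,000/well) expressing ATAD5 fused to luciferase. After 16 hr at 37C, 5% CO2, Amplite was added for 30 min at room temperature and luminescence was measured.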

A short description of experiment [3]: qHTS assay for small molecule agonists of the p53 signaling pathway - cell viability (AID 651633; calls by dose curve; further: nearly all actives have a fitted effect of over 30% in size; further: potency means the concentration at half of the fitted maximal effect). A digest of the protocol: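 Viability counter-read: CellTiter-Glo luminescence (30 min, room temperature) in the same p53RE-bla plates. These plates had been exposed to compounds for 16 h at 37 C.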
Experiment [4] in a line: qHTS assay for small molecules that induce genotoxicity in human embryonic kidney cells expressing luciferase-tagged ATAD5 - cell viability (AID 651634; calls by dose curve; further: nearly all actives have a fitted effect of over 25% in size; further: potency means the concentration at half of the fitted maximal effect). A digest of the protocol: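 Quantitative high-throughput format. HEK293T cells expressing ATAD5 fused to luciferase were plated at 2,000 cells/well and treated 15.5 hr with compound versus DMSO. Viability was determined by fluorescent live-cell protease substrate, 30 min at 37C.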

The nature of experiment [5]: qHTS assay for small molecule disruptors of the mitochondrial membrane potential - cell viability (AID 720634; calls by dose curve; further: nearly all actives have a fitted effect of over 20% in size; further: potency means the concentration at half of the fitted maximal effect). In short, it runs like this: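 Same-well counter-screen: following the MMP dye addition, CellTiter-Glo was added to 1 hr compound-treated HepG2 cells and luminescence read after 30 min at room temperature.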
Experiment [6] in a line: qHTS assay for small molecule disruptors of the mitochondrial membrane potential (AID 720635). A digest of the protocol: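 Mitochondrial membrane potential tracked with Mito-MPS dye, red aggregates (ex 540/em 590 nm) against green monomers (ex 490/em 535 nm). Compound treatment 1 hr at 37C, dye 30 min in HepG2.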
The nature of experiment [7]: qHTS assay to test for compound auto fluorescence at 590 nm (red) in HepG2 cells (AID 720674). Further: potency means the concentration at half of the fitted maximal effect. In short, it runs like this: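 1 hr compound incubation on HepG2 cells, 37 C, 5% CO2; plate read ex 540 nm / em 590 nm; intensities reported as Rose Bengal sodium equivalents.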
A short description of experiment [8]: qHTS assay to test for compound auto fluorescence at 535 nm (green) in HepG2 cells (AID 720675).
Experiment [9] can be described thus: qHTS assay to test for compound auto fluorescence at 460 nm (blue) in HEK293 cells (AID 720678). A digest of the protocol:
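HEK293 cells (2,000 per well, medium with 10% dialyzed FBS) attached for 4-5 hr at 37C, then received compound and stood overnight at 37C, 5% CO2. Blue fluorescence was read at Ex/Em 405/460 nm and expressed relative to triamterene.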

The nature of experiment [10]: qHTS assay to test for compound auto fluorescence at 590 nm (red) in HEK293 cells (AID 720679). Further: potency means the concentration at half of the fitted maximal effect. A digest of the protocol:
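HEK293 cells (2,000/well, medium with 10% dialyzed FBS) attached for 4-5 hr at 37C, received 23 nL compound and were incubated overnight at 37C, 5% CO2. Red fluorescence was then read at 540/590nm Ex/Em, referenced to Rose Bengal sodium.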

A short description of experiment [11]: qHTS assay to test for compound auto fluorescence at 535 nm (green) in HEK293 cell free culture (AID 720682). In short, it runs like this:
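Intrinsic compound fluorescence is measured in culture medium containing 10% FBS, with excitation at 485 nm and detection at 535 nm, referenced to fluorescein.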

The nature of experiment [12]: qHTS assay to test for compound auto fluorescence at 590 nm (red) in HEK293 cell free culture (AID 720683). Further: potency means the concentration at half of the fitted maximal effect. In short, it runs like this:
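Red-channel autofluorescence of compounds in culture medium (DMEM, 10% FBS), no cells, measured at 540/590 nm. Rose Bengal sodium is the reference fluorophore for equivalence.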

Experiment [13] in a line: qHTS assay to test for compound auto fluorescence at 590 nm (red) in HepG2 cell free culture (AID 720684). Further: potency means the concentration at half of the fitted maximal effect. A digest of the protocol:
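Cell-free; medium MEM + 10% FBS; compound or DMSO added by pintool; read Ex 540/Em 590 nm; Rose Bengal sodium as red reference fluorophore.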

Experiment [14] is described as follows: qHTS assay to test for compound auto fluorescence at 460 nm (blue) in HepG2 cell free culture (AID 720685). A digest of the protocol:
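Cell-free plates of MEM plus 10% FBS received 23 nL compound or DMSO vehicle; blue-channel (405/460 nm) intensity scored against triamterene as reference fluorophore.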

The nature of experiment [15]: qHTS assay to test for compound auto fluorescence at 535 nm (green) in HepG2 cell free culture (AID 720686).
The nature of experiment [16]: qHTS assay to test for compound auto fluorescence at 460 nm (blue) in HepG2 cells (AID 720687). In short, it runs like this:
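Blue-channel autofluorescence (Ex/Em 405/460 nm, triamterene-equivalent) was measured after 1 hr compound exposure at 37 C, 5% CO2. Cells were HepG2, plated overnight at 37 C in MEM plus 10% FBS.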

For experiment [17], the target named is Glucocorticoid receptor (Homo sapiens) (UniProt P04150). The experiment is described as follows: qHTS assay to identify small molecule agonists of the glucocorticoid receptor (GR) signaling pathway (AID 720691; active means well fitted activation curve with a large enough effect in the signal ratio in the repeat runs, not every such curve was filed as active; the % refers to the signal ratio). A digest of the protocol: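 A HeLa cervical cancer line expressing GR and a glucocorticoid response element-driven beta-lactamase gene is treated with compounds for 18 h; LiveBLAzer B/G FRET substrate is then applied and fluorescence read.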
Glucocorticoid receptor (Homo sapiens), sequence (P04150 whole entry, looked up): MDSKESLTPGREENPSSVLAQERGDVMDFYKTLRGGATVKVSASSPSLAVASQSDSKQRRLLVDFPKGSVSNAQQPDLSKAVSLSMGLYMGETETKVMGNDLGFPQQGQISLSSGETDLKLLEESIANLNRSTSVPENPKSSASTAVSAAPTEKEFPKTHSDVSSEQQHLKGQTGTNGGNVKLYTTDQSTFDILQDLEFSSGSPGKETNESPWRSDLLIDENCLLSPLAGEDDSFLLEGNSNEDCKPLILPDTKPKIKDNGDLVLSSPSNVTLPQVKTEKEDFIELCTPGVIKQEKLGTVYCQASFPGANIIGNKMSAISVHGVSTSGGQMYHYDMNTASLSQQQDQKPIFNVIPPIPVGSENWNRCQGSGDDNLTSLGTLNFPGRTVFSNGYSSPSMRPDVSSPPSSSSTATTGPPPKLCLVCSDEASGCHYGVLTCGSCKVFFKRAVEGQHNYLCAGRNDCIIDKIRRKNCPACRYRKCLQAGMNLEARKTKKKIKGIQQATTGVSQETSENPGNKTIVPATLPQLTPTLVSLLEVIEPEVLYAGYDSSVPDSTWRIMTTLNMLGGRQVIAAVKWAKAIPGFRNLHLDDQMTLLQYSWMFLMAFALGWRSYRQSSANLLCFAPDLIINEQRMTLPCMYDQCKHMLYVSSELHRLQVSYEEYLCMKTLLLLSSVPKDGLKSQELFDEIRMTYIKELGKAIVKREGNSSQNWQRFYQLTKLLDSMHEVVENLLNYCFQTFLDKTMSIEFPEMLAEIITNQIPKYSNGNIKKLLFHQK

The target is the same in experiment [18]. The experiment is described as follows: qHTS assay to identify small molecule antagonists of the glucocorticoid receptor (GR) signaling pathway (AID 720692; active means well fitted inhibition curve with a large enough effect in the signal ratio in the repeat runs, not every such curve was filed as active; the % refers to the signal ratio). A digest of the protocol: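 GRE-bla HeLa line, dex-stimulated (5 nM final). Compound exposure 18 h, 37 C. Beta-lactamase FRET read after 2 h RT substrate.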
The nature of experiment [19]: qHTS assay to test for compound auto fluorescence at 535 nm (green) in HEK293 cells (AID 720680).
The nature of experiment [20]: qHTS assay to test for compound auto fluorescence at 460 nm (blue) in HEK293 cell free culture (AID 720681). In short, it runs like this:
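Blue fluorescence (Ex 405/Em 460 nm, triamterene-equivalent) was read immediately after pin transfer of compound or DMSO into medium (DMEM, 10% FBS) without cells.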

Unmarked numbers belong to inactive results. Inconclusive results are not listed. Calls of active or inactive are those of the source. Unless noted, the call rests on the fitted dose curve; in most records, active means well fitted curve in the direction sought with a large enough effect in the repeat runs; inconclusive means weak or mixed curves; inactive means no such curve, though single readings can be large; an effect the other way counts as inactive or inconclusive.
Tags describe the fitted curve by direction and shape or compound fluorescence and quenching.

Regarding `O=C(/C=C/c1ccc(O)c(O)c1)O[C@@H](C(=O)O)[C@@H](OC(=O)/C=C/c1ccc(O)c(O)c1)C(=O)O`, the Potency result in [1], in experiment [2], in experiment [3], in experiment [4], in experiment [5] and in experiment [6] was “inactive” in each case. Also, the Potency result in experiment [7], in experiment [8], in experiment [9], in [10], in experiment [11] and in experiment [12] was “inactive” throughout. The Potency result in experiment [13], in experiment [14], in experiment [15], in experiment [16], in experiment [17] and in experiment [18] was “inactive” throughout.
`CC(=O)Oc1cc2c(s1)CCN(C(C(=O)C1CC1)c1ccccc1F)C2` (centres undefined): the Potency result in [1], in experiment [2], in [3], in [4], in [5] and in experiment [6] was “inactive” in each case. For the same molecule, the Potency entry in [7], in [8], in experiment [9], in experiment [10], in [19] and in experiment [20] was “inactive” in each case. Further, the Potency entry in experiment [11], in [12], in experiment [13], in experiment [14], in experiment [15] and in experiment [16] was “inactive” each time. In experiment [17], the Potency entry was “inactive”.
As to `C=CCn1c(=O)n(CC=C)c(=O)n(CC=C)c1=O`, the Potency result in experiment [1], in experiment [2], in experiment [3], in [4], in experiment [5] and in [6] was “inactive” throughout. Also, the Potency entry in [7], in experiment [8], in [9], in experiment [10], in experiment [19] and in experiment [20] was “inactive” throughout. For the same molecule, the Potency entry in experiment [11], in experiment [12], in [13], in [15], in experiment [16] and in experiment [17] was “inactive” in each case.
Regarding `CN(C)Cc1ccccc1O`, the Potency result in [1], in [2], in [3], in [4], in [5] and in experiment [6] was “inactive” in each case. Further, the Potency result in experiment [7], in experiment [8], in experiment [9], in [10], in experiment [19] and in experiment [20] was “inactive” in each case. Moreover, the Potency result in experiment [11], in experiment [12], in experiment [13], in experiment [14], in [15] and in experiment [16] was “inactive” in each case. In [17], the Potency result is “inactive”.
Consider `OC[C@@H](O)[C@@H](O)CO`, for which the Potency result in experiment [1], in [2], in experiment [3], in [4], in [5] and in experiment [6] was “inactive” each time. The Potency entry in [7], in experiment [8], in experiment [9], in experiment [10], in experiment [19] and in experiment [20] was “inactive” throughout. Besides, the Potency result in experiment [11], in experiment [12], in experiment [13], in experiment [14], in experiment [15] and in [16] was “inactive” throughout. For the same molecule, the Potency result in experiment [17] was “inactive”.
Take `CCCCN(CCCC)CC(O)c1cc(Cl)cc2c1-c1ccc(Cl)cc1/C2=C/c1ccc(Cl)cc1` (centres undefined): the Potency entry in experiment [1], in experiment [2], in experiment [3], in experiment [4], in experiment [5] and in experiment [7] was “inactive” in each case. For the same molecule, the Potency result in experiment [8], in [10], in [20], in [11], in experiment [12] and in experiment [13] was “inactive” each time. The Potency entry in [14], in experiment [15], in experiment [16] and in experiment [17] was “inactive” each time.
Regarding `CCN(CC)c1ccc2c(-c3ccc(S(=O)(=O)O)cc3S(=O)(=O)[O-])c3ccc(=[N+](CC)CC)cc-3oc2c1`, the Potency result in [1], in experiment [2], in [8], in experiment [9], in experiment [19] and in [20] was “inactive” in each case. In addition, the Potency result in [11], in [14], in experiment [15], in experiment [16], in experiment [17] and in experiment [18] was “inactive” each time. The Potency in [3] is 9990 nM (active); in experiment [4], 25100 nM (active); in experiment [5] it was 70700 nM (active); in experiment [7], 398 nM (active); in [10], 501 nM [fluorescent] (active); in experiment [12] it was 794 nM [fluorescent] (active). In addition, in [13], the Potency is 355 nM [fluorescent] (active).
Consider `CC1=Nc2ccccc2C1(C)C`, for which the Potency entry in experiment [1], in experiment [2], in [3], in experiment [4], in [5] and in experiment [6] was “inactive” each time. Also, the Potency entry in experiment [7], in [8], in experiment [9], in experiment [10], in experiment [19] and in experiment [20] was “inactive” each time. Besides, the Potency entry in experiment [11], in experiment [12], in experiment [13], in experiment [14], in experiment [15] and in experiment [16] was “inactive” each time. Further, the Potency result in experiment [17] is “inactive”.
For `O=C(O)c1cc(=O)c2ccccc2o1`, the Potency entry in experiment [1], in experiment [2], in experiment [3], in experiment [4], in [5] and in experiment [6] was “inactive” throughout. The Potency entry in [7], in experiment [8], in [9], in experiment [10], in experiment [19] and in experiment [20] was “inactive” throughout. Moreover, the Potency result in experiment [11], in experiment [12], in [13], in experiment [14], in experiment [15] and in experiment [16] was “inactive” throughout. For the same molecule, the Potency entry in [17] and in [18] was “inactive” each time.
As for `C=CC(C)(CCC=C(C)C)OC=O` (centres undefined), the Potency result in experiment [1], in experiment [2], in experiment [3], in experiment [4], in experiment [5] and in experiment [6] was “inactive” in each case. Also, the Potency result in [7], in [8], in experiment [9], in [10], in experiment [19] and in experiment [20] was “inactive” throughout. For the same molecule, the Potency result in experiment [11], in [12], in experiment [13], in experiment [14], in experiment [15] and in [16] was “inactive” each time. The Potency entry in [17] and in experiment [18] was “inactive” each time.
Regarding `Cc1cccc2cccnc12`, the Potency result in [1], in [2], in [3], in experiment [4], in experiment [5] and in [6] was “inactive” each time. Further, the Potency result in experiment [7], in experiment [8], in [9], in [10], in [19] and in experiment [20] was “inactive” in each case. Moreover, the Potency result in [11], in experiment [12], in experiment [13], in experiment [14], in experiment [15] and in experiment [16] was “inactive” each time.
In the case of `O=C(/C=C/c1ccccc1)OC/C=C/c1ccccc1`, the Potency entry in experiment [1], in [2], in experiment [3], in experiment [4], in experiment [5] and in experiment [7] was “inactive” throughout. The Potency entry in [8], in [9], in experiment [10], in [19], in [20] and in experiment [11] was “inactive” in each case. Further, the Potency result in experiment [12], in experiment [13], in experiment [14], in experiment [15], in [16] and in experiment [17] was “inactive” throughout. Further, the Potency entry in experiment [18] was “inactive”.
